From PubChem
A selection: hits, their analogues and other compounds. The true share with any hit is near 10%.
BAZ2B inh = blocks human BAZ2B; AlphaScreen BAZ2B-H3K14Ac peptide displacement; Q9UIF8; AID 504333; actives 4.4% (n = 360,000); Potency, µM (series often up to 114 µM), actives largely listed as inhibitors; further: nearly all actives have a fitted effect of over 60% in size
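In this displacement format the biotinylated H3(5-23) peptide acetylated at Lys14 serves as ligand at 50 nM, with BAZ2B at 50 nM in PBS pH 7.4 containing 0.01% Tween-20. Donor and acceptor beads are 10 ug/mL final.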
Six1-Eya2 blk = Six1/Eya2 interaction inhibition; activity change, % (test concentration not listed); actives 0.56% (n = 360,000); AlphaScreen GST-Six1/His-Eya2 binding, biochemical; stronger effect = lower value; in the data active means activity change below about -65%; inconclusive means mostly about -30% to -63%
Target sequence (O00167 whole entry, looked up): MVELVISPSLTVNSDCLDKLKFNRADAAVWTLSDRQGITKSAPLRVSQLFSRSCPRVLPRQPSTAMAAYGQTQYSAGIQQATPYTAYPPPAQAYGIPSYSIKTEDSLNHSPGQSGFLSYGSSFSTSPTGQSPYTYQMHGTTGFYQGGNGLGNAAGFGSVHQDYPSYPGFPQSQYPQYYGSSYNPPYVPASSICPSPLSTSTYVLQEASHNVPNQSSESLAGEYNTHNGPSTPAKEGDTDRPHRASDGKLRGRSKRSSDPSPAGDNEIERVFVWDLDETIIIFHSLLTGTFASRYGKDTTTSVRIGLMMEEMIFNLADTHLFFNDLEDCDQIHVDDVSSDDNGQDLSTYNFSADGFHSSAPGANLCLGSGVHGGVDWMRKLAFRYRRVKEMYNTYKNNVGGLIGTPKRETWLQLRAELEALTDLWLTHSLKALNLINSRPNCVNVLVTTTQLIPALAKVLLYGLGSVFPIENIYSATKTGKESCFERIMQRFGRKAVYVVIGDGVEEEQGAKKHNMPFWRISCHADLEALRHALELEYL
Target sequence (Q15475 whole entry, looked up): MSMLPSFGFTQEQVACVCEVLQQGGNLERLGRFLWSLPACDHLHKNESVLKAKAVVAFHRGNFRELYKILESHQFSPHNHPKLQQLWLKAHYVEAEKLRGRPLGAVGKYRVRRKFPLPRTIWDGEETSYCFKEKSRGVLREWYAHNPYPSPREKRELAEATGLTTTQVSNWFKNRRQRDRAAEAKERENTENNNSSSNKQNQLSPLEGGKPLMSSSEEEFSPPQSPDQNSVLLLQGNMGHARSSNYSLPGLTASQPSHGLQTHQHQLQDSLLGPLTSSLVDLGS
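Six1/Eya2 binding was read as AlphaScreen signal after compounds were pinned into GST-Six1 plus His-tagged Eya2 (5X stock 250/500 nM) in pH 8.0 Tris/NaCl/TCEP buffer, beads added, then incubated 1 h, 37 C, dark.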
HP1b binding inh = HP1-beta chromodomain-methylated histone interaction inhibition. P83916. AlphaScreen HP1-beta / biotin-H3K9me3 peptide binding. Potency, µM (top dose mostly 114 µM), hits mostly inhibitors. actives 0.56% (n = 390,000). AID 540317; further: nearly all actives have a fitted effect of over 70% in size
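HP1-beta protein (50 nM final) preincubated 30 min at room temperature with biotinylated H3(1-18)K9me3 peptide (50 nM) in PBS pH 7.4, 0.01% Tween-20, then compound added for 30 min. AlphaScreen streptavidin donor/nickel chelate acceptor beads (10 ug/mL final), 30 min dark, luminescence read.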
CtBP-E1A blk = inhibitors of CtBP/E1A interaction; AID 651724; AlphaScreen GST-E1A/His-CtBP binding, 1536-well; stronger effect = lower value; activity change, % (no concentration beside the values); actives 0.49% (n = 340,000); in the data active means activity change below about -65%; inconclusive means mostly about -30% to -63%
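Steps: dispense buffer (Tris pH 8.0, NaCl 300 mM, TCEP 1 mM, BSA, Tween 20); add 5X protein mix (GST-E1A, His-CtBP, 125 nM each); pin 23 nL compound; 2 h at 37 °C, dark; add 5X beads (50 ug/mL); 1 h; read.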
G9a block = blocks human histone lysine methyltransferase G9a. Potency, µM (top dose mostly 102 µM), hits mostly inhibitors. G9a H3K9 monomethylation, AlphaScreen, 2 h. AID 504332. Q96KQ7. actives 8.8% (n = 350,000); further: nearly all actives have a fitted effect of over 75% in size
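Compounds were preincubated with 20 nM G9a for 15 min, after which biotinylated H3K9 peptide (500 nM) and SAM (20 uM) started a 2 h room-temperature reaction. Monomethylated product was quantified by antibody-based AlphaScreen chemiluminescence.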
JMJD2A Tudor = inhibitors of human JMJD2A Tudor domain; O75164; AlphaScreen JMJD2A-Tudor / H3K4me3 peptide binding; Potency, µM (titrated, usually from 114 µM), actives largely listed as inhibitors; actives 4.4% (n = 390,000); further: nearly all actives have a fitted effect of over 50% in size
Hits are given with their value; i = inactive; ? = inconclusive; nt = not tested or not shown; [ ] = another dose, or the depositor's remark. Unless noted, the call rests on the fitted dose curve; in most records, active means well fitted inhibition curve with a large enough effect; inconclusive means small, poorly fitted or top-dose-only effect; inactive means no such curve, though single readings can be large or run the other way.

SMILES	BAZ2B inh	Six1-Eya2 blk	HP1b binding inh	CtBP-E1A blk	G9a block	JMJD2A Tudor
CCN(C(=O)C1CCN(S(=O)(=O)c2c(C)noc2/C=C/c2ccc(C)cc2)CC1)c1cccc(C)c1	i	nt	i	nt	i	i
Cc1cc(OCCCn2ccnc2)ccc1[N+](=O)[O-]	56µM	i	?	i	nt	6.3µM
CN(C)c1ccc(-c2c(C3C4C=CCCC4(C)C(=O)N3Cc3ccccc3)ccc3ccccc23)cc1 (stereo not drawn)	nt	nt	i	nt	nt	?
Cc1ccc(C)c(S(=O)(=O)N2CCN(C(=O)c3ccc(-n4cncn4)c([N+](=O)[O-])c3)CC2)c1	i	i	i	i	i[0.501 µM]	i
Cc1ccc(NC(=O)CC(O)(C(F)(F)F)C(F)(F)F)cc1	i	i	i	i	i	i
CCOc1ccc(C2C(C(=O)/C=C/c3ccco3)=C(O)C(=O)N2CCN2CCOCC2)cc1OC (stereo not drawn)	nt	i	i	i	44.7µM	?
CN(C)c1ccc(O)c2c1CC1CC3[C@@H](N(C)C)C(=O)C(C(N)=O)=C(O)[C@]3(O)C(=O)C1=C2O (stereo partly drawn)	3.5µM	?	i	i	10µM	i
O=C(Nc1cccc(Cl)c1)Nc1ccc2nccnc2c1	i	i	i	i	50µM	i
COCC(=O)N(C)c1nnc(-c2ccccn2)s1	56µM	i	i	i	i[12.7 µM]	i[11.4 µM]
CCOCCCNC(=O)N1CCN(S(=O)(=O)c2ccc3c(ccn3C)c2)CC1	i	nt	i	nt	i	i
CC(=O)c1cc(-c2ccccc2)n(CCC(=O)NC2CCC(C)CC2)c1C (stereo not drawn)	i	i	i	i	i	i
COC(=O)c1ccc(CSc2ccc3nnc(-c4ccc(F)cc4)n3n2)o1	nt	i	i	nt	i	i
NC(=O)NC(=O)C(Nc1ccc(N2CCCCC2)cc1)c1ccccc1 (stereo not drawn)	?	i	?	i	16µM	?
CCOCCOC(=O)c1ccc2c(c1)N(Cc1ccccc1C#N)C(=O)c1ccccc1S2(=O)=O	i	nt	i	nt	i	i
COc1cccc(/C=N/NC(=O)C(=O)Nc2ccccc2OC(F)(F)C(F)F)c1O	i	-85.8	i	-73.1	i	i
Cn1c(=O)[nH]c(=O)c2c1nc(N1CCOCC1)n2Cc1ccccc1	i	nt	i	nt	i	i
COC(=O)/C(=N/Nc1ccccc1C)Sc1nnc(C(O)c2ccccc2)n1-c1ccccc1 (stereo not drawn)	i	i	i	i	16µM	i
c1ccc(NNC2=NCCCCC2)cc1	i	i	i	nt	2.5µM	i
COc1ccccc1CNC(=O)COc1ccccc1C(=O)c1cnn(-c2ccccc2)c1	i	i	i	i	?	i
CCOc1cc(/C=C2/SC(=S)NC2=O)ccc1OC(=O)c1ccco1	40µM	i	?	?	13µM	?
N#C/C(=C/c1cc[nH]c1)C(N)=S	i	i	i	i	?	i
O=C1c2cccc3cccc(c23)C(=O)C1(O)O	nt	i	i	i	nt	45µM
CCCCCC(=O)N/N=C/c1ccc([N+](=O)[O-])o1	i	i	i	i	i	i
CN(C)c1ccc(C(CNS(=O)(=O)c2ccc3ccccc3c2)c2c[nH]c3ccccc23)cc1 (stereo not drawn)	13µM	?	?	?	10µM	28µM
O=C(CCCOc1ccccc1)Nc1ccccc1C(F)(F)F	i	i	i	i	i	i
SMILES	BAZ2B inh	Six1-Eya2 blk	HP1b binding inh	CtBP-E1A blk	G9a block	JMJD2A Tudor
NS(=O)(=O)c1ccc(CCNC(=O)Cn2c(-c3cccs3)cc3ccccc32)cc1	i	nt	i	nt	i	i
CC(C)Cn1cc(NC(=O)NCc2ccccc2Cl)c2ccccc2c1=O	i	nt	i	nt	?	i
O=S(=O)(O)c1ccc2c(N=Nc3ccc(S(=O)(=O)O)c4ccccc34)c(O)c(S(=O)(=O)O)cc2c1	nt	nt	nt	nt	28µM	nt
CCNc1ccccc(-c2ccc3ccccc3n2)c1=O	i	i	i	i	i	i
CCOc1ccc(NC(=O)CN(C)C(=O)C2CC(=O)N(c3cccc(SC)c3)C2)cc1OCC (stereo not drawn)	nt	-65.0	i	-71.7	nt	i
CCOC(=O)C1=C(C)NC(=O)CC1c1cc2c(cc1[N+](=O)[O-])OCO2 (stereo not drawn)	nt	i	i	i	22µM	i
CCOC(=O)C1CCCN(C(=O)c2ccc(CS(=O)(=O)c3ccc(C)cc3)o2)C1 (stereo not drawn)	?	i	i	i	50.1µM	?
C=C1c2c(Cl)ccc(O)c2C(O)=C2C(=O)[C@@]3(O)C(O)=C(C(N)=O)C(=O)[C@@H](N(C)C)[C@@H]3[C@@H](O)[C@H]12	nt	nt	nt	nt	11µM	nt
C=CCn1c(-c2cccc(S(=O)(=O)N(CC)CC)c2)n[nH]c1=S	nt	i	i	i	3.55µM	12.6µM
CCc1nccn1S(=O)(=O)c1ccc(C)c(C)c1	i	i	i	i	44.7µM	i
C=CCn1c(-c2sccc2C)n[nH]c1=S	i	i	i	i	7.94µM	7.08µM
CCn1cc(CN2CCc3c([nH]c4ccccc34)C2c2ccc(F)c(OC)c2)c(C)n1 (stereo not drawn)	22µM	i	?	i	45µM	?
Cc1ccccc1CSc1cn(CCNC(=O)c2cccs2)c2ccccc12	?	nt	i	nt	i	i
CCN(CC)S(=O)(=O)c1ccc(NC(=O)Cc2cccs2)cc1	71µM	i	?	nt	i	i[11.4 µM]
O=C1NC(=Nc2ccc(O)cc2)S/C1=C/c1ccco1	i	i	i	i	?	i
CCOCCCNC(=O)CN1C(=O)c2c(c3ccccc3n2C)C1c1ccc(OC)cc1 (stereo not drawn)	?	nt	i	nt	i	i
CCOC(=O)c1cc2c(N)c(C(=O)c3cc(C#N)c(SC)nc3C)sc2nc1C	i	i	i	i	45µM	i
Cc1c(NC(=S)NC(=O)COc2ccccc2)c(=O)n(-c2ccccc2)n1C	i	i	i	i	i	i
Cc1cc(C=O)c(C)n1-c1ccc(NC2CCCC2)c([N+](=O)[O-])c1	i	?	31.6µM	?	i	20µM
CC(C)(O)/C=C1/Oc2ccccc2C1N1CCCCC1 (stereo not drawn)	i	i	i	i	50µM	i
COc1ccc(N2CCN(C(=O)c3ccc(N(C)S(=O)(=O)c4ccc(OC)cc4)cc3)CC2)cc1	?	i	?	i	nt	18µM
CCC(C)c1ccc(O)c(NC(=O)c2cccnc2)c1 (stereo not drawn)	i	i	i	i	50.1µM	i
O=C(NNC(=S)NC(=O)c1ccccc1)c1cccc([N+](=O)[O-])c1	i	i	i	i	28.2µM	i
CCc1nc2c(cnn2-c2ccc(Cl)cc2)c(=O)n1-c1ccc2c(c1)OCCO2	i	i	i	i	i[12.7 µM]	i[11.4 µM]
CCC(NC(=O)Nc1cc(OC)ccc1OC)c1c(-n2cccc2)sc2c1CCN(CC)C2 (stereo not drawn)	40µM	nt	?	nt	14µM	56µM
O=C(NCc1ccccc1)[C@]1(C(F)(F)F)C[C@H](CCCO)CCCO1	nt	nt	i	nt	nt	i
